Drawing on PubChem BioAssay AID376 (PDSP, 2006), this text covers hERG blockade for 66 compounds.

Among all 2,000 compounds or so, about 250 (12%) were called active. Many of the other results were omitted from the sample, so actives are more common in it than they were. A number with no mark means an inactive call. Cut-off read from the data, not from the text of the source: active = hERG blockade below about -20% or above about 20%; inactive = in between.

The target of this assay is Voltage-gated inwardly rectifying potassium channel KCNH2 (Homo sapiens) (UniProt Q12809). Kind of assay: modulators of KCNH2 ion channel function, cellular (AID 376).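 Note: 0% = buffer alone and 100% = reference blocker.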 Particulars: hERG-expressing cells, channel activity single-concentration screen; concentration not given here. Background: Block of hERG is tested as a sign of cardiac risk.
Chain of Voltage-gated inwardly rectifying potassium channel KCNH2 (Homo sapiens) (Q12809 whole entry, looked up): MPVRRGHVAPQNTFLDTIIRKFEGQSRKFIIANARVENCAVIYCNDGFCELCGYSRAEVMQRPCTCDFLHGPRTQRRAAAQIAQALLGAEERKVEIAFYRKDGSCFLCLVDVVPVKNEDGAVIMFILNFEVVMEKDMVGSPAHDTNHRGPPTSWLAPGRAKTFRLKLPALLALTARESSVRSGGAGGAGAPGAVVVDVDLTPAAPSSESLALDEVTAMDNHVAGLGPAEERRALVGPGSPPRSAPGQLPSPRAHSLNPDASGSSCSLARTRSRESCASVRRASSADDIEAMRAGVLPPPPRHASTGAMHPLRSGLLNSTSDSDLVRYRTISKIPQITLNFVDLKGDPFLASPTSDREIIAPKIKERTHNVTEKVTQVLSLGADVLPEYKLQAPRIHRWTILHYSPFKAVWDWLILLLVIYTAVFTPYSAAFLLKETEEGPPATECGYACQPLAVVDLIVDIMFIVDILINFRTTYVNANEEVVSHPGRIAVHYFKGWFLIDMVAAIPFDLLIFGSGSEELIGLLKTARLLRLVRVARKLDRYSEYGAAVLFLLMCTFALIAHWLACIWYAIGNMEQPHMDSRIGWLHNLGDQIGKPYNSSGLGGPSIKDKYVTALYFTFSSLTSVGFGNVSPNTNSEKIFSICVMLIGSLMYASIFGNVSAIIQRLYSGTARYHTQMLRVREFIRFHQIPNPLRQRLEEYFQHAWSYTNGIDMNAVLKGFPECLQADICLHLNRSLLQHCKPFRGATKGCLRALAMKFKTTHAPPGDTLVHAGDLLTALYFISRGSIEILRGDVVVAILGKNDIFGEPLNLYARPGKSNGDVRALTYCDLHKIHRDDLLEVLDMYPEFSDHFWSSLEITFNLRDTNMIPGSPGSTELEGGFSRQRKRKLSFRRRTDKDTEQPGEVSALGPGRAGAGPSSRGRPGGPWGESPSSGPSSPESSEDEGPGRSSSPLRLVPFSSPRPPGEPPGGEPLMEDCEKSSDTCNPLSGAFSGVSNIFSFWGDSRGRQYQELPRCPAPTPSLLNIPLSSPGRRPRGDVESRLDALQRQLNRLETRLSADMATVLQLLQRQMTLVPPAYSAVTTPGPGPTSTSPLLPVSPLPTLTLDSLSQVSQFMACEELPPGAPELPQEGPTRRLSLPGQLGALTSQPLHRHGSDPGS
`NC(=S)SCCC(=O)O`: the hERG blockade was 0.17%.
For the compound `Clc1ccc(CN2CCCN(Cc3ccc(Cl)cc3)C2c2cc3ccccc3c3ccccc23)cc1`, the hERG blockade was -5.92%.
Take `O=C1c2cc([N+](=O)[O-])ccc2-c2ccc3c4ccc5c6c(ccc(c7ccc1c2c73)c64)C(=O)c1cc([N+](=O)[O-])ccc1-5`: the hERG blockade is 12.2%.
In the case of `O=C(O)C12CC3(C(=O)O)CC(C(=O)O)(CC(C(=O)O)(C1)C3=O)C2=O`, the hERG blockade is -1.77%.
As for `CC(CO)(CO)N=Cc1cc(I)cc(I)c1O`, the hERG blockade was 5%.
`CCN(CC)CC[n+]1ccc2c(C)c3[nH]c4ccccc4c3c(C)c2c1`: the hERG blockade was 36.7% (active).
Take `C(=NNc1nnc2c(n1)[nH]c1ccccc12)c1cccnc1`: the hERG blockade is 9.9%.
Regarding `NC(CNO)C(=O)O` (stereo unspecified), the hERG blockade was -10.6%.
As for `NCCCc1c(-c2ccccc2)nc(N)[nH]c1=O`, the hERG blockade is -2.69%.
As for `CC12CCC(=O)C=C1CCC1C2CCC2(C)C(C(=O)Cn3cnc4c(=S)nc[nH]c43)CCC12` (stereo unspecified), the hERG blockade is 12.1%.
In the case of `O=S(=O)(O)C(CO)c1ccccc1` (stereo unspecified) (tested in a mixture with another compound), the hERG blockade is 13.2%.
With `c1ccc(C(CCN2CC3CCC(CC3)C2)c2ccccc2)cc1`, the hERG blockade was 56.9% (active).
Regarding `NC(N)=NC1C(O)C(O)C(O)C(N=C(N)N)C1O` (stereo unspecified), the hERG blockade was -0.537%.
Regarding `O=C1C=C(N2CCN(c3ccccn3)CC2)C(=O)c2c(O)ccc(O)c21`, the hERG blockade was 23.2% (active).
Regarding `O=C(O)C(Cc1ccnc2ccccc12)=NO`, the hERG blockade is -22.9% (active).
On to `O=C(O)c1nn(-c2ccc(Cl)cc2)c2c1C(=O)c1ccccc1C2=O`, for which the hERG blockade is 26% (active).
In the case of `OC(c1cc(C23CC4CCC2CC(C4)C3)nc2c(Cl)cc(Cl)cc12)C1CCCCN1` (stereo unspecified), the hERG blockade is -0.23%.
Take `C[N+](C)(N)CCC[N+](C)(C)N`: the hERG blockade was -2.4%.
For the compound `c1ccc(CCN2CCN=C2Cc2ccccc2)cc1`, the hERG blockade is 11.4%.
Next, `O=S(=O)(CC(O)C(Cl)(Cl)Cl)NNc1ccccc1` (stereo unspecified): -8.3%.
For the compound `CC(NC(=O)c1ccccc1)(C(=O)O)C(=O)O`, the hERG blockade is -6.84%.
In the case of `O=C(C[n+]1ccc2ccccc2c1)c1ccc2ccc3ccccc3c2c1`, the hERG blockade is 37.2% (active).
Under `CC(=NO)c1cccc[n+]1Cc1ccccc1` stands -12.2%; under `CC(C)C12CCC3(CCC4C(C)(C(=O)O)CCCC4(C)C3C1)C(CN)C2` (stereo unspecified), -4.91%; under `O=[N+]([O-])c1ccc2ncccc2c1CCc1c([N+](=O)[O-])ccc2ncccc12`, 2.28%.
For the compound `O=C(O)c1ccccc1-c1ccccc1C(=O)Nc1ccc2c(c1)Cc1cc(F)ccc1-2`, the hERG blockade is -4.28%.
Under `C=CCNS(=O)(=O)c1ncnc2nc[nH]c12` stands -2.53%; under `O=C1c2ccccc2C(=O)N1CC1(C(=O)O)NCCS1(=O)=O` (stereo unspecified), 4.44%.
With `c1cncc(CNc2ncn[nH]2)c1`, the hERG blockade is -6.56%.
On to `CC1=NCC[N+]1(CCc1ccccc1)Cc1ccccc1` (stereo unspecified), for which the hERG blockade is 13.6%.
As to `CCC1CCC2C3CC=C4CC(OC(C)=O)C(N)CC4(C)C3CCC12C` (stereo unspecified), the hERG blockade is 63.9% (active).
Next, `CCCCCC(O)C1C(=O)OC(C)C(O)C=CC=CC=CC=CC=C(C)C(O)CC(O)CC(O)CC(O)CC(O)CC(O)CC1O` (stereo unspecified): -9.84%.
For the compound `O=C(O)c1cc(Cl)cc(Cc2cc(Cl)cc(C(=O)O)c2O)c1O`, the hERG blockade was 17.1%.
In the case of `O=C(O)c1c[nH]c2cc(OCc3ccccc3)ccc2c1=O`, the hERG blockade is 6.26%.
Under `Cc1c[n+](=O)c2ccccc2n1[O-]` stands -5%; under `CC(C)CN(CC#N)CC(C)C`, 1.01%.
Regarding `Nc1nc(N)[n+]([O-])c(N)c1NCO`, the hERG blockade was -6.48%.
For `O=S(=O)(O)c1cc(O)c2c(N=Cc3ccccc3O)cc(S(=O)(=O)O)cc2c1`, the hERG blockade was -9.52%.
Consider `C=C(C)CN(CC#N)CC(=C)C`, for which the hERG blockade was -3.17%.
On to `N#Cc1c(NC(=O)C(F)(F)F)sc2c3c(=O)c4ccccc4c(=O)c=3oc3ccccc3c12`, for which the hERG blockade is 59% (active).
Next, `NC1=C(O)C(=O)C(c2c[nH]c3ccc(OCc4ccccc4)cc23)O1` (stereo unspecified): 12.8%; `Clc1ccccc1C(Nc1cnccn1)Nc1cnccn1`: 21.5% (active).
Under `O=C(O)CC(Cc1ccccc1Cl)C(=O)O` (stereo unspecified) stands 9.3%.
Under `O=C(O)CC(Cc1ccc2c(c1)OCO2)C(=O)O` (stereo unspecified) stands 6.12%; under `NCCSCCc1ccccc1`, -4.22%; under `N=C(N)SCCSC(=N)N`, 9.63%.
Turning to `CC12CCC3c4ccc(O)cc4CCC3C1CCC2OC(=O)CCC1CCCC1` (stereo unspecified), the hERG blockade is 6.8%.
Under `COc1ccc(-c2nc(N)c3ncn(C4OC(CO)C(O)C4O)c3n2)cc1` (stereo unspecified) stands -8.39%; under `CN(C)CCCNc1cc(O)c2c(c1O)C(=O)c1ccccc1C2=O`, 42.1% (active); under `CC(=NNC(=O)c1ccncc1)c1ccc2ccccc2c1O`, -2.47%.
Turning to `Cc1cccc(C(=O)O)c1CC1NCCC2c3ccccc3NC12` (stereo unspecified), the hERG blockade was 32.1% (active).
Consider `CNC1NC(=O)c2ccccc2N1Cc1ccc(F)cc1` (stereo unspecified), for which the hERG blockade is 9.53%.
As for `Cc1ccc(C(=N)c2ccccc2Cc2cccc3ccccc23)c2ccccc12`, the hERG blockade is -5.31%.
`CN(C)CCNc1ccccn1`: the hERG blockade is 5.77%.
With `NS(=O)(=O)c1ccc(N=Nc2c(O)c(C(=O)O)cc3ccccc23)cc1`, the hERG blockade is 22.9% (active).
In the case of `NS(=O)(=O)c1cc2c(cc1Cl)=NC(CCC(=O)O)=NS=2(=O)O`, the hERG blockade was -4.14%.
In the case of `CN(C)CCCn1c2c3ccccc3ccc2c2oc(=O)c3ccccc3c21`, the hERG blockade is 122% (active).
Regarding `NS(=O)(=O)c1ccc(N=Nc2nc3[nH]cnc(=S)c3[nH]2)cc1`, the hERG blockade was -16.4%.
In the case of `Cn1c(=O)c2[nH]c(CCCCc3nc4c([nH]3)c(=O)n(C)c(=S)n4C)nc2n(C)c1=S`, the hERG blockade is -1.88%.
For the compound `NC(Cc1ccccc1)(C(=O)O)C(=O)O`, the hERG blockade was -3.15%.
For `c1ccc(-c2cc(-c3cc(-c4ccccn4)[nH]n3)n[nH]2)nc1`, the hERG blockade was 6.68%.
Next, `Nc1cc(S(=O)(=O)O)cc2ccc(S(=O)(=O)O)cc12`: -2.77%.
For the compound `S=C1NC(c2ccccc2)NC(c2ccccc2)S1` (stereo unspecified), the hERG blockade was 8.24%.
In the case of `CNCC(Cl)=NS(=O)(=O)c1ccc(C)cc1`, the hERG blockade was 2.08%.
As to `CN1CCCCC1CCN1c2ccccc2Sc2ccc(S(C)=O)cc21` (stereo unspecified), the hERG blockade is 16.5%.
Under `Cc1nc([N+](=O)[O-])cn1-c1nc2ccccn2c1[N+](=O)[O-]` stands -4.23%.
